Laboratory results from the supplement of paper PMC12282887.
± gives the standard deviation of the averaged measurements.

Key:
Assay in all cases: promoter activity interaction Z-score (Lux/OD deviation from empty-vector control); higher = stronger promoter induction by the compound
[1] = system: E. coli BW25113 tolCp lux reporter
In short: (§1)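 Every compound was given at four 1:2 dilutions, in biological duplicates, to E. coli BW25113 carrying low-copy luxCDABE promoter reporters in wild-type or single-gene deletion backgrounds. Growth in 40 µl LB Lennox in 384-well plates at 37°C was followed by OD600 and luminescence readings every 30 min for 12 h, integrated over 0–8 h for wild type and 1–9 h for deletion strains, with wells below 10% of the median growth value excluded. Scores are Z-transformed residuals of growth-normalised luminescence fitted against a control.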

[2] = system: E. coli BW25113 acrABp lux reporter
In short: as §1

[3] = system: E. coli BW25113 micFp lux reporter
In short: as §1

[4] = system: E. coli BW25113 ompFp lux reporter
In short: as §1

[5] = system: E. coli BW25113 robp lux reporter
In short: as §1

[6] = system: E. coli BW25113 soxSp lux reporter
In short: as §1

[7] = 1.3 µg/ml, genetic background: wild type
[8] = 1.3 µg/ml, genetic background: ΔmarA
[9] = 1.3 µg/ml, genetic background: Δrob
[10] = 1.3 µg/ml, genetic background: ΔsoxS
[11] = 2.5 µg/ml, genetic background: wild type
[12] = 2.5 µg/ml, genetic background: ΔmarA
[13] = 2.5 µg/ml, genetic background: Δrob
[14] = 2.5 µg/ml, genetic background: ΔsoxS
[15] = 5 µg/ml, genetic background: wild type
[16] = 5 µg/ml, genetic background: ΔmarA
[17] = 5 µg/ml, genetic background: Δrob
[18] = 5 µg/ml, genetic background: ΔsoxS
[19] = 10 µg/ml, genetic background: wild type
[20] = 10 µg/ml, genetic background: ΔmarA
[21] = 10 µg/ml, genetic background: Δrob
[22] = 10 µg/ml, genetic background: ΔsoxS

COc1ccc(C[C@H](N)C(=O)N[C@H]2[C@@H](O)[C@H](n3cnc4c(N(C)C)ncnc43)O[C@@H]2CO)cc1 [Puromycin]
promoter activity interaction Z-score ([1]; 3.1 µg/ml, genetic background: Δrob): -0.281 ± 0.23 | promoter activity interaction Z-score ([1]; 3.1 µg/ml, genetic background: ΔsoxS): 0.126 ± 0.63 | promoter activity interaction Z-score ([1]; 6.1 µg/ml, genetic background: wild type): -0.252 ± 0.51 | promoter activity interaction Z-score ([1]; 6.1 µg/ml, genetic background: ΔmarA): -0.611 ± 0.2 | promoter activity interaction Z-score ([1]; 6.1 µg/ml, genetic background: Δrob): -0.785 ± 0.27 | promoter activity interaction Z-score ([1]; 6.1 µg/ml, genetic background: ΔsoxS): -0.165 ± 0.34 | promoter activity interaction Z-score ([1]; 12.2 µg/ml, genetic background: wild type): -0.285 ± 0.69 | promoter activity interaction Z-score ([1]; 12.2 µg/ml, genetic background: ΔmarA): 0.412 ± 0.11 | promoter activity interaction Z-score ([1]; 12.2 µg/ml, genetic background: Δrob): -0.374 ± 0.33 | promoter activity interaction Z-score ([1]; 12.2 µg/ml, genetic background: ΔsoxS): -0.186 ± 0.2 | promoter activity interaction Z-score ([1]; 24.5 µg/ml, genetic background: wild type): 1.04 ± 0.64 | promoter activity interaction Z-score ([1]; 24.5 µg/ml, genetic background: ΔmarA): 1.74 | promoter activity interaction Z-score ([1]; 24.5 µg/ml, genetic background: Δrob): -0.0754 ± 0.73 | promoter activity interaction Z-score ([1]; 24.5 µg/ml, genetic background: ΔsoxS): 0.227 ± 0.79

C/C=C/C/C=C/CCC(=O)[C@H]1O[C@H]1C(N)=O [Cerulenin]
promoter activity interaction Z-score [2, 7]: -0.125 ± 0.083 | promoter activity interaction Z-score [2, 8]: 0.156 ± 2.5 | promoter activity interaction Z-score [2, 9]: -0.449 ± 0.14 | promoter activity interaction Z-score [2, 10]: -0.289 ± 0.15 | promoter activity interaction Z-score [2, 11]: -0.467 ± 0.3 | promoter activity interaction Z-score [2, 12]: -0.0359 ± 0.66 | promoter activity interaction Z-score [2, 13]: -0.976 ± 0.19 | promoter activity interaction Z-score [2, 14]: -0.932 ± 0.045 | promoter activity interaction Z-score [2, 15]: -0.444 ± 0.41 | promoter activity interaction Z-score [2, 16]: -0.831 ± 1.3 | promoter activity interaction Z-score [2, 17]: -0.767 ± 0.071 | promoter activity interaction Z-score [2, 18]: -1.14 ± 0.31 | promoter activity interaction Z-score [2, 19]: -0.873 ± 0.42 | promoter activity interaction Z-score [2, 20]: -0.628 ± 0.16 | promoter activity interaction Z-score [2, 21]: -1.08 ± 0.23 | promoter activity interaction Z-score [2, 22]: -1.52 ± 0.22 | promoter activity interaction Z-score [3, 7]: -0.474 ± 0.33 | promoter activity interaction Z-score [3, 8]: -0.0522 ± 0.1 | promoter activity interaction Z-score [3, 9]: -0.112 ± 0.0041 | promoter activity interaction Z-score [3, 10]: -0.269 ± 0.047 | promoter activity interaction Z-score [3, 11]: -0.545 ± 0.087 | promoter activity interaction Z-score [3, 12]: 0.0153 ± 0.15 | promoter activity interaction Z-score [3, 13]: -0.217 ± 0.13 | promoter activity interaction Z-score [3, 14]: -0.157 ± 0.23 | promoter activity interaction Z-score [3, 15]: -0.73 ± 0.2 | promoter activity interaction Z-score [3, 16]: -0.0985 ± 0.11 | promoter activity interaction Z-score [3, 17]: -0.316 ± 0.094 | promoter activity interaction Z-score [3, 18]: -0.417 ± 0.0084 | promoter activity interaction Z-score [3, 19]: -0.803 ± 0.19 | promoter activity interaction Z-score [3, 20]: -0.112 ± 0.028 | promoter activity interaction Z-score [3, 21]: -0.428 ± 0.056 | promoter activity interaction Z-score [3, 22]: -0.177 ± 0.14 | promoter activity interaction Z-score [4, 7]: 0.448 ± 0.98 | promoter activity interaction Z-score [4, 8]: -0.174 ± 0.032 | promoter activity interaction Z-score [4, 9]: 0.809 ± 0.68 | promoter activity interaction Z-score [4, 10]: 0.456 ± 0.65 | promoter activity interaction Z-score [4, 11]: 0.281 ± 0.58 | promoter activity interaction Z-score [4, 12]: 0.575 ± 1.4 | promoter activity interaction Z-score [4, 13]: 0.286 ± 1.6 | promoter activity interaction Z-score [4, 14]: 0.108 ± 0.82 | promoter activity interaction Z-score [4, 15]: 0.0997 ± 0.61 | promoter activity interaction Z-score [4, 16]: -0.516 ± 0.26 | promoter activity interaction Z-score [4, 17]: -0.143 ± 0.79 | promoter activity interaction Z-score [4, 18]: -0.26 ± 1 | promoter activity interaction Z-score [4, 19]: -0.484 ± 0.16 | promoter activity interaction Z-score [4, 20]: -0.179 ± 1.2 | promoter activity interaction Z-score [4, 21]: -0.74 ± 0.62 | promoter activity interaction Z-score [4, 22]: -0.034 ± 1 | promoter activity interaction Z-score [5, 7]: -0.713 ± 0.68 | promoter activity interaction Z-score [5, 8]: -0.524 ± 0.17 | promoter activity interaction Z-score [5, 9]: -0.0923 ± 0.31 | promoter activity interaction Z-score [5, 10]: -0.398 ± 0.41 | promoter activity interaction Z-score [5, 11]: -0.365 ± 0.25 | promoter activity interaction Z-score [5, 12]: 1.47 ± 0.041 | promoter activity interaction Z-score [5, 13]: -0.839 ± 0.52 | promoter activity interaction Z-score [5, 14]: -0.254 ± 0.55 | promoter activity interaction Z-score [5, 15]: -0.743 ± 0.19 | promoter activity interaction Z-score [5, 16]: -0.973 ± 0.24 | promoter activity interaction Z-score [5, 17]: -0.585 ± 0.0081 | promoter activity interaction Z-score [5, 18]: -1.25 ± 0.42 | promoter activity interaction Z-score [5, 19]: -0.802 ± 0.13 | promoter activity interaction Z-score [5, 20]: -0.285 ± 0.72 | promoter activity interaction Z-score [5, 21]: -0.242 ± 0.94 | promoter activity interaction Z-score [5, 22]: -1.2 ± 0.47 | promoter activity interaction Z-score [6, 7]: 0.113 ± 0.13 | promoter activity interaction Z-score [6, 8]: 0.192 ± 0.091 | promoter activity interaction Z-score [6, 9]: 0.247 ± 0.027 | promoter activity interaction Z-score [6, 10]: 0.367 ± 0.43 | promoter activity interaction Z-score [6, 11]: 0.186 ± 0.013 | promoter activity interaction Z-score [6, 12]: 0.183 ± 0.076 | promoter activity interaction Z-score [6, 13]: 0.113 ± 0.03 | promoter activity interaction Z-score [6, 14]: 0.157 ± 0.38 | promoter activity interaction Z-score [6, 15]: 0.112 ± 0.028 | promoter activity interaction Z-score [6, 16]: 0.138 ± 0.17 | promoter activity interaction Z-score [6, 17]: 0.18 ± 0.047 | promoter activity interaction Z-score [6, 18]: 0.17 ± 0.56 | promoter activity interaction Z-score [6, 19]: -0.107 ± 0.23 | promoter activity interaction Z-score [6, 20]: -0.0897 ± 0.034 | promoter activity interaction Z-score [6, 21]: -0.133 ± 0.19 | promoter activity interaction Z-score [6, 22]: 0.572 ± 1.2 | promoter activity interaction Z-score [1, 7]: -1.14 ± 0.49 | promoter activity interaction Z-score [1, 8]: -0.979 ± 0.76 | promoter activity interaction Z-score [1, 9]: -0.746 ± 0.32 | promoter activity interaction Z-score [1, 10]: -0.768 ± 0.23 | promoter activity interaction Z-score [1, 11]: -0.464 ± 0.17 | promoter activity interaction Z-score [1, 12]: -0.204 ± 1.3 | promoter activity interaction Z-score [1, 13]: -1.38 ± 0.2 | promoter activity interaction Z-score [1, 14]: -0.639 ± 0.61 | promoter activity interaction Z-score [1, 15]: -0.559 ± 0.033 | promoter activity interaction Z-score [1, 16]: -0.9 ± 0.62 | promoter activity interaction Z-score [1, 17]: -1.25 ± 0.71 | promoter activity interaction Z-score [1, 18]: -1.5 ± 0.1 | promoter activity interaction Z-score [1, 19]: -0.737 ± 0.051 | promoter activity interaction Z-score [1, 20]: -1.7 ± 0.36 | promoter activity interaction Z-score [1, 21]: -0.996 ± 0.2 | promoter activity interaction Z-score [1, 22]: -0.404 ± 0.65
